# The supplement of paper PMC3334620
# Whole data set: some 33,000 sequences, median “E-score (-0.5 to 0.5)” near -0.0059, cut for the highest 2% near 0.26. The entries come from a sample that favours the highest values as a whole.
# Target: T1, Cin5 (UniProt P40917)
# T1 sequence: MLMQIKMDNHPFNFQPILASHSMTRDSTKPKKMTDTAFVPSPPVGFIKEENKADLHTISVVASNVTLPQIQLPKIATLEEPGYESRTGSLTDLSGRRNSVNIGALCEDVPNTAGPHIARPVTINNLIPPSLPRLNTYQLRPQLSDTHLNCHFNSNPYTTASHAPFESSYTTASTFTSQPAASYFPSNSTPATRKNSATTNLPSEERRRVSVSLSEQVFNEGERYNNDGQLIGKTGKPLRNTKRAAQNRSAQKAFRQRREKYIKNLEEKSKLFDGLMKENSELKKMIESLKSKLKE
# Assay: PBM E-score (8-mer binding enrichment) (E-score (-0.5 to 0.5)); higher = stronger / more preferred TF binding
# Details: protein concentration: 100 nM; construct: GST-full length
# How it was run: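 Bound GST-tagged yeast transcription factors, applied at about 100-200 nM to double-stranded universal all-10-mer Agilent arrays, were detected with fluorescent anti-GST. Scans were normalised with masliner. A modified Wilcoxon-Mann-Whitney statistic, the E-score, was assigned to each ungapped eight-base word pooled with its reverse complement by the Universal PBM Analysis Suite.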
row,Sequence,PBM E-score
1,ATGATTAG,0.223
2,ACTATATC,0.214
3,CGAGCATC,0.0462
4,AAAAATTA,0.227
5,CCCCGGTC,-0.2
6,CGAGCTCG,0.0762
7,ATTATATA,0.333
8,ATTTCCCG,0.258
9,CGCTTAGA,-0.0919
10,GAATTCTC,0.0994
11,GATCCCCC,-0.426
12,ATTATTAA,0.316
13,AACGTCGG,-0.0613
14,CACTGAGG,-0.0826
15,AAATCCAT,0.312
16,CTAGGTTA,0.118
17,AGACTCCG,-0.121
18,ATCCTTCC,-0.2
19,ATCGTAAA,0.0952
20,CATTTCGC,0.111
21,CTTGTTTC,0.0494
22,AACGCTAT,0.0739
23,CATAAAGA,0.104
24,ACATTCGA,0.0628
25,AATATAGC,0.0896

row,Sequence,PBM E-score
1,AGATAACT,0.159
2,AAGCTTAG,0.306
3,TAGATCAA,0.0289
4,GGGAGCCC,-0.419
5,ATTAGCTA,0.3
6,GATAGATA,0.0426
7,GTCCGTTA,0.12
8,ACATAACC,0.235
9,ATCTGCGA,0.00217
10,GAATACTA,0.267
11,CCGTAAGC,0.332
12,AATGCTGA,0.118
13,GATATTGA,0.0812
14,TAAAAACA,0.174
15,AATGATAG,0.272
16,ATGTAAGG,0.103
17,CCAATAGA,-0.01
18,AAGAACAA,0.197
19,GGAAACTA,-0.105
20,GATCTAAA,0.0626
21,AATCACCG,0.0462
22,CATTTTAC,0.263
23,GACTACCC,-0.127
24,ACGCCTTG,-0.0542
25,TATAAAAA,0.176

row,Sequence,PBM E-score
1,ACCAATGC,0.0593
2,ATGCTTGG,-0.0358
3,ATTAAATG,0.245
4,GATTAATA,0.348
5,TATTAACA,0.195
6,CAATATTC,0.102
7,GAGCGGCC,-0.239
8,AGAATGAC,0.0989
9,GTTAGTAA,0.111
10,ATACGAAA,0.265
11,AATAGAAT,0.106
12,CATTTTAA,0.0885
13,CAGATGAG,0.0638
14,GAATATAC,0.195
15,AGTTGAAT,0.259
16,GGCTTACC,0.169
17,GATCCCAA,-0.0221
18,CTTATTAC,0.236
19,CTAAGGCA,-0.173
20,ATTATCAG,0.119
21,TCATATAA,0.197
22,TGATTAAA,0.0915
23,AAGACAAG,-0.0281
24,AAGCAGAT,0.128
25,GTAATCAC,0.321

row,Sequence,PBM E-score
1,TATAGATA,0.176
2,CACATAGC,-0.142
3,TAATCAAA,0.329
4,CCAGCGAG,-0.0473
5,ATACATAA,0.286
6,ATTGTTAG,0.109
7,GAATATAA,0.112
8,AATGCGGC,-0.00913
9,ACGTAATG,0.334
10,CCGCGTGC,-0.0723
11,AATACAAA,0.342
12,GAACCCAC,0.121
13,ATCCGCGA,0.015
14,AGGAACAA,-0.0886
15,ACCTACGT,0.0549
16,AAATGATC,0.00639
17,AACGCGCA,0.0734
18,GACATAGC,0.0934
19,GTATAAGA,0.0464
20,AACTAATA,0.378
21,ATAGTAAC,0.182
22,CGACGTAC,-0.00505
23,CTCAAACA,0.0626
24,ATGATTTA,0.268
25,CAACATAC,0.125

row,Sequence,PBM E-score
1,TCAGATAA,0.184
2,CTCCATTA,-0.0341
3,ACGCGCGC,0.158
4,AATTTTCC,0.289
5,ATATTATA,0.265
6,CCCAGGCC,-0.308
7,AGGCCAAC,-0.251
8,AGCTTACG,0.337
9,ACCATCGG,-0.108
10,GATATCGA,0.0864
11,ACAGACAC,-0.0499
12,CAAAAATA,0.277
13,GCGGATCC,-0.0308
14,CTATTGTA,0.13
15,ACTCGTGG,-0.041
16,GCTTAATA,0.207
17,GGGCGGTA,-0.169
18,CTTTATGC,-0.0141
19,TATGTCGA,0.0777
20,AATCTCAA,0.184
21,CGCCGCAA,0.0347
22,ACGTGGAA,-0.00812
23,ACATAAAT,0.28
24,GTAACGGA,0.252
25,CAGACTGG,-0.108

row,Sequence,PBM E-score
1,GGTATACC,-0.0512
2,ACAGCTTA,0.195
3,ATAAGACA,0.105
4,TAAAATTA,0.178
5,ATTTGTTA,0.179
6,ACGTCATG,0.228
7,ATAAATTA,0.349
8,CAACCCGG,-0.222
9,ACATCATA,0.258
10,GCACTCGA,0.0449
11,GAACAGGA,-0.126
12,ATTTCTCG,0.313
13,ATGTCATC,0.142
14,ATGAATGG,0.301
15,AAATTATA,0.262
16,ACCTAGAC,-0.126
17,CAAGCGCC,-0.291
18,CGGCCAAG,-0.069
19,ACATCATC,0.344
20,ACCAATAG,-0.123
21,CCACGTAA,0.165
22,ACTTTTAA,0.0259
23,ATACGAAT,0.0148
24,CCGGTAGG,-0.163
25,AGTTTCTG,0.0528

row,Sequence,PBM E-score
1,ACTAAGAT,0.2
2,AATCGTCG,0.14
3,ACAACTTG,0.0528
4,CGACACCC,-0.0488
5,CCGATTAC,0.23
6,AAACAATT,0.154
7,CTAATGGC,-0.0137
8,CCAGTCCG,-0.296
9,CATGACAA,0.0097
10,CATGGATC,-0.00694
11,AACCCTGA,0.131
12,ACTGTTGA,-0.0374
13,ATTAATGA,0.29
14,GGTAGCAC,-0.152
15,CAGACTAG,-0.237
16,GTTATGTA,0.276
17,CTGCAGTC,-0.165
18,AACGCGCG,0.276
19,ATAAGAAT,0.224
20,ACCTACTC,0.0706
21,ATGCCCTA,-0.0594
22,ATTCCGCC,0.215
23,GCAATACC,0.0147
